High-throughput results deposited in PubChem BioAssay by National Center for Advancing Translational Sciences (NCATS).
Compounds with a hit are over-represented: about 12% of the library has one in this group of screens.
JMJD2A Tudor = blocks the human JMJD2A Tudor domain | O75164 | AlphaScreen JMJD2A-Tudor / H3K4me3 peptide binding | Potency, µM (highest dose often 114 µM), most hits filed as inhibitors | actives 4.4% (n = 390,000); note: nearly all actives have a fitted effect of over 50% in size
G9a inh = inhibitors of human histone lysine methyltransferase G9a; Potency, µM (series often up to 102 µM), most hits filed as inhibitors; G9a H3K9 monomethylation, AlphaScreen, 2 h; actives 8.8% (n = 350,000); note: nearly all actives have a fitted effect of over 75% in size
Target sequence (Q96KQ7 913-1193 limits assumed): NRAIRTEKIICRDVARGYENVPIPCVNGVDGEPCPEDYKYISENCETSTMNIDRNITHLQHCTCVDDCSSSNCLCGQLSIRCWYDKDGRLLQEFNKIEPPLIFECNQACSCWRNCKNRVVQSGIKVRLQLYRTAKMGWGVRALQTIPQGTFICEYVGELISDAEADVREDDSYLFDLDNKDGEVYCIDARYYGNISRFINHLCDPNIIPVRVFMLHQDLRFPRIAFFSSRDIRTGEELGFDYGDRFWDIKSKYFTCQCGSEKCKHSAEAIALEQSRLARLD
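Step 1: enzyme (final 20 nM) with compound, 15 min RT. Step 2: substrate peptide 500 nM and SAM 20 uM, 2 h RT. Step 3: anti-H3K9me1 antibody and AlphaScreen beads, 10 min, then plate read.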
BAZ2B block = inhibitors of human BAZ2B bromodomain. AlphaScreen BAZ2B-H3K14Ac peptide displacement. Q9UIF8. AID 504333. actives 4.4% (n = 360,000). Potency, µM (highest dose often 114 µM), usual class: inhibitors; note: nearly all actives have a fitted effect of over 60% in size
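BAZ2B 50 nM plus b-H3(5-23)K14Ac 50 nM, PBS pH 7.4/0.01% Tween-20, 30 min RT; compound added (max 110 uM), 30 min RT; streptavidin donor/Ni-chelate acceptor beads 10 ug/mL final, 20 min dark; AlphaScreen read.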
HP1b binding inh = HP1-beta chromodomain-methylated histone interaction inhibition. actives 0.56% (n = 390,000). P83916. AID 540317. Potency, µM (top dose mostly 114 µM), usual class: inhibitors. AlphaScreen HP1-beta / biotin-H3K9me3 peptide binding; note: nearly all actives have a fitted effect of over 70% in size
Target sequence (P83916 whole entry, looked up): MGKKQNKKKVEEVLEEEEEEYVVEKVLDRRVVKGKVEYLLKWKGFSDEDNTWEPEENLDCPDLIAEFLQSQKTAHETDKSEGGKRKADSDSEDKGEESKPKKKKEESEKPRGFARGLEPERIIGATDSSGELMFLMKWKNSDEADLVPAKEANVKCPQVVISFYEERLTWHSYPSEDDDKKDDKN
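HP1-beta protein (50 nM final) preincubated 30 min at room temperature with biotinylated H3(1-18)K9me3 peptide (50 nM) in PBS pH 7.4, 0.01% Tween-20, then compound added for 30 min. AlphaScreen streptavidin donor/nickel chelate acceptor beads (10 ug/mL final), 30 min dark, luminescence read.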
L3MBTL1 block = inhibitors of human L3MBTL1 | Q9Y468 | AlphaScreen L3MBTL1–H3K9me1 peptide binding | Potency, µM (highest dose often 57.1 µM), usual class: inhibitors | actives 0.66% (n = 230,000) | AID 485360; note: nearly all actives have a fitted effect of over 60% in size
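AlphaScreen assay: L3MBTL1 (50 nM final) was preincubated 30 min at room temperature with biotinylated H3(1-15)K9me1 peptide (75 nM final), then 30 min with library compounds; streptavidin donor and nickel chelate acceptor beads (10 ug/mL final) added, 30 min dark.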
Sfp PPTase inh = Sfp phosphopantetheinyl transferase inhibition; Q9F4F7; Biochemical Sfp PPTase activity, qHTS; Potency, µM, actives largely listed as inhibitors; actives 3.5% (n = 310,000);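 note: the enzyme is Sfp with the accession as filed and its product quenches rhodamine fluorescence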
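After 15 min at room temperature with compound, 15 nM Sfp received 5 uM rhodamine-CoA plus 12.5 uM BHQ-2-ybbR (50 mM Hepes pH 7.6, 10 mM MgCl2). Rate came from the fluorescence difference over 30 min, ex 525/em 598 nm.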
Large screens that a line does not name were inactive. Calls come from the whole dose curve; as a rule, active = well fitted curve in the direction sought with a large enough effect; inconclusive = small, poorly fitted or top-dose-only effect, or another doubt; inactive = no such curve, though single readings can be large; an effect the other way counts as inactive or inconclusive.

Cc1ccc(NC(=O)CSc2ccccc2)cc1S(=O)(=O)N1CCCCC1	none (no result: Sfp PPTase inh)
O=C(Nc1nc(-c2ccc3c(c2)OCCO3)cs1)C1CCCC1	JMJD2A Tudor inconclusive, G9a inh 45µM, BAZ2B block inconclusive
CCCCN(C(=O)C1CCC(CNS(=O)(=O)c2cccc3nsnc23)CC1)c1ccccc1 (stereo not given)	JMJD2A Tudor inconclusive, G9a inh inconclusive (no result: L3MBTL1 block, Sfp PPTase inh)
COCCn1c(SCC(=O)NCCc2ccccc2)nnc1-c1ccco1	G9a inh 45µM
CN(Cc1ccco1)c1ccnc(-c2cccnc2)n1	none (no result: JMJD2A Tudor, BAZ2B block, HP1b binding inh, L3MBTL1 block)
Fc1ccc(CN2CCSCC2)cc1Br	JMJD2A Tudor 3.2µM, G9a inh 8.9µM, BAZ2B block 50µM, HP1b binding inh inconclusive
Cc1ncoc1C(=O)Nc1ncc([N+](=O)[O-])s1	JMJD2A Tudor 40µM, G9a inh 4.5µM, BAZ2B block inconclusive, HP1b binding inh inconclusive, L3MBTL1 block inconclusive
Clc1ccc(-c2csc(-c3cccnc3)n2)s1	G9a inh 39.8µM (no result: L3MBTL1 block)
O=C(O)C1CCN(S(=O)(=O)c2cccc3nonc23)CC1	none (no result: L3MBTL1 block)
CCCCC(=O)NC(c1cccs1)c1cc(Cl)c2cccnc2c1O (stereo not given)	G9a inh inconclusive
O=S(=O)(c1cccc(-c2csc(N/N=C/c3ccco3)n2)c1)N1CCOCC1	JMJD2A Tudor inconclusive, G9a inh 45µM, BAZ2B block inconclusive
CCOC(=O)C1=C(CN2CCN(c3cccc(OC)c3)CC2)NC(=O)NC1c1ccc(OC)cc1 (stereo not given)	JMJD2A Tudor inconclusive, BAZ2B block inconclusive (no result: L3MBTL1 block, Sfp PPTase inh)
COC(=O)CSC1=C(C#N)C(c2cccc(F)c2)CC(=O)N1 (stereo not given)	none (no result: G9a inh)
COc1ccc(N2CCN(C(c3cc(OC)ccc3OC)c3nnnn3Cc3ccco3)CC2)cc1 (stereo not given)	JMJD2A Tudor 50µM, G9a inh 16µM, BAZ2B block 45µM, HP1b binding inh 16µM
O=C(Nc1nnc(-c2cccs2)o1)C1CC1	JMJD2A Tudor 50.1µM, G9a inh 50.1µM, BAZ2B block inconclusive, Sfp PPTase inh inconclusive
CCCn1[nH]cc(SC)c(=O)c1=O	JMJD2A Tudor 25µM, G9a inh inconclusive, BAZ2B block inconclusive
Cn1cnc(Sc2ncnc3nc[nH]c23)c1[N+](=O)[O-]	JMJD2A Tudor 6.3µM, BAZ2B block inconclusive, HP1b binding inh inconclusive, Sfp PPTase inh 40µM (no result: G9a inh, L3MBTL1 block)
CCOC(=O)C1CCCCN1Cc1cccc(OCc2ccccc2)c1 (stereo not given)	JMJD2A Tudor 10µM, BAZ2B block inconclusive, HP1b binding inh inconclusive, Sfp PPTase inh inconclusive (no result: G9a inh)
O=c1c2ccccc2c(C=NCc2ccccn2)c(O)n1-c1ccccc1Cl	JMJD2A Tudor inconclusive, G9a inh inconclusive, BAZ2B block inconclusive (no result: L3MBTL1 block)
COc1cccc(NC(=O)Cn2c(=O)n(-c3cccc(OC)c3)c(=O)c3c4c(sc32)CCCC4)c1	none (no result: L3MBTL1 block, Sfp PPTase inh)
COc1ccc(S(=O)(=O)N2CCN(Cc3ccc4c(c3)OCO4)CC2)c2ccccc12	G9a inh 50.1µM (no result: L3MBTL1 block)
Cc1ccc(C2(C(F)(F)F)NC(=O)N3N=C4CCCCCN4C3=C2C#N)cc1 (stereo not given)	none (no result: L3MBTL1 block)
CCC1(c2ccc(O)cc2)NC(=O)N(C)C1=O (stereo not given)	none (no result: JMJD2A Tudor, G9a inh, BAZ2B block, HP1b binding inh, L3MBTL1 block)
O=C(NCc1ccccc1)c1cccnc1	G9a inh inconclusive
CCOc1ccc(Nc2nc(-c3sc(N)nc3C)cs2)cc1	JMJD2A Tudor 50.1µM, G9a inh 35.5µM, BAZ2B block 44.7µM, HP1b binding inh inconclusive
CCOC(=O)c1ccc(NC(=O)CSc2nccn2C)cc1	G9a inh inconclusive, BAZ2B block inconclusive (no result: L3MBTL1 block)
Nc1cc([N+](=O)[O-])ccc1Nc1ccccc1	JMJD2A Tudor inconclusive, G9a inh 39.8µM, BAZ2B block inconclusive
O=C(CCN1CCc2ccccc2CC1)c1ccc2c(c1)OCCO2	JMJD2A Tudor inconclusive, G9a inh 2.2µM, Sfp PPTase inh 40µM (no result: L3MBTL1 block)
Cc1ccc(C(c2nnnn2CC2CCCO2)N2CCN(C)CC2)cc1 (stereo not given)	none (no result: G9a inh)
O=C(Nc1ccc2oc(-c3cccnc3)nc2c1)c1ccc(-c2cccc(OC(F)(F)F)c2)o1	none (no result: L3MBTL1 block, Sfp PPTase inh)
